From PubChem BioAssay (NCATS)
The source made the active and inactive calls. Calls come from the whole dose curve; as a rule, active = well fitted curve in the direction sought with a large enough effect; inconclusive = small, poorly fitted or top-dose-only effect, or another doubt; inactive = no such curve, though single readings can be large or run the other way.

The compounds below were run against T1, Hexokinase-4 (Homo sapiens) + Glucokinase regulatory protein (Homo sapiens) (UniProt P35557+Q14397) (assay: qHTS assay for inhibitors of recombinant human GCK-GKRP interaction: ADP-Glo assay (AID 743206)). Details: ADP-Glo luminescence, 60 min, 0% = vehicle-only wells with enzyme present; series mostly up to 76.9 µM.
T1 sequence (P35557 whole entry, looked up): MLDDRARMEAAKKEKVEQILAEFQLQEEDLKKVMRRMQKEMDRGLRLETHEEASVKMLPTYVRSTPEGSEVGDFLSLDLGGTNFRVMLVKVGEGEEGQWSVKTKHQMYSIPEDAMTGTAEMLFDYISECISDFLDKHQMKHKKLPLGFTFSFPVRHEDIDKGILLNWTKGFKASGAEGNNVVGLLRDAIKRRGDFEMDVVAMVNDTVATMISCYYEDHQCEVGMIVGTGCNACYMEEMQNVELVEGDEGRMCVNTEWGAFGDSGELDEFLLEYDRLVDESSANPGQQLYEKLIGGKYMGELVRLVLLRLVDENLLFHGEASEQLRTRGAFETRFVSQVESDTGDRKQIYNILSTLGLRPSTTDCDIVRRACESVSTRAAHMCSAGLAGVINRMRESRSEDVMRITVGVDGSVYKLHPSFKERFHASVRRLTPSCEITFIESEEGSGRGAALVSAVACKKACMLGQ
T1 sequence (Q14397 whole entry, looked up): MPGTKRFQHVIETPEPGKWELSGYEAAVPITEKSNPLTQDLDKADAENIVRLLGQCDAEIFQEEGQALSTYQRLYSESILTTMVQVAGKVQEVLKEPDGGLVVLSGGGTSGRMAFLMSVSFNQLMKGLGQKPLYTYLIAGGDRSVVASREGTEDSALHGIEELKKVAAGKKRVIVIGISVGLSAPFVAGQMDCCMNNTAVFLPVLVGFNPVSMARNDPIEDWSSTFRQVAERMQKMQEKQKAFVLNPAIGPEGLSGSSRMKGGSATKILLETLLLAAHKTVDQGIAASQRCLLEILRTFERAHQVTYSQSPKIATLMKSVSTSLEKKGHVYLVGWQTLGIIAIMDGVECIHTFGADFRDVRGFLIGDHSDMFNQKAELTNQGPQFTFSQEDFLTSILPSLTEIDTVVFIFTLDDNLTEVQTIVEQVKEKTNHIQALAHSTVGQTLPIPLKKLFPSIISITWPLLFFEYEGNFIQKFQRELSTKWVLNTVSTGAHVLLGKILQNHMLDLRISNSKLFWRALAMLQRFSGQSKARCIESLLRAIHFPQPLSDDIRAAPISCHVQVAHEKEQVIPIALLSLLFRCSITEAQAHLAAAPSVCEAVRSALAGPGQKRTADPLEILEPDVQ
Outline: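 Pin-transferred compounds meet a 15 nM GST-GCK/15 nM FLAG-GKRP/2 uM S6P mix (dispense concentrations). ATP is then added to 0.4 mM final with 5 mM glucose, and the reaction runs 60 min at room temperature. ADP is quantified luminescently.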
For `Cc1c(C(=O)c2cccc3ccccc23)c2cccc3c2n1[C@H](CN1CCOCC1)CO3`, the outcome was “inactive”. In the case of `NC(=O)CN1CC(O)CC1=O` (configuration not stated), the outcome is reported as “inactive”. In the case of `C#CCOC(=O)C1=CCCN(C)C1`, the outcome is reported as “inactive”. With `C[C@]12N[C@H](Cc3ccccc31)c1ccccc12` the outcome was “inactive”. For `CC(=O)NCCc1c[nH]c2ccccc12`, the outcome was “inactive”. `CCCCc1ccc(C(=O)O)nc1` was tested, and the outcome was “inactive”. With `O=C(N[C@H]1CN2CCC1CC2)c1ccc(Cl)cc1` the outcome was “inactive”. For `CC(C)NC(C)Cc1ccc(I)cc1` (configuration not stated), the outcome was “inactive”. In the case of `CC[C@@H](C(N)=O)N1CCCC1=O`, the outcome is reported as “inactive”. `CC[C@@]1(O)C(=O)OCc2c1cc1n(c2=O)Cc2cc3ccccc3nc2-1` was tested, and the outcome was “inactive”. `O=C(O)CC[N+](=O)[O-]` was tested, and the outcome was “inactive”. `CCCN(CCC)[C@@H]1CCc2ccc(O)cc2C1` was tested, and the outcome was “inactive”. `C[C@@H](N)Cc1cnc[nH]1` was tested, and the outcome was “inactive”. `c1ccc2sc(C3(N4CCCCC4)CCCCC3)cc2c1` was tested, and the outcome was “inactive”. With `COC(=O)[C@@H](N)CCCN=C(N)N[N+](=O)[O-]` the outcome was “inactive”. With `c1ccc(C2(c3ccccc3)CC2C2=NCCN2)cc1` (configuration not stated) the outcome was “inactive”. In the case of `O=C1CCCN1CC#CCN1CCCC1`, the outcome is reported as “inactive”. `CC1=NN=C(c2ccc(N)cc2)c2cc3c(cc2C1)OCO3` was tested, and the outcome was “inactive”. In the case of `c1ccc(CCCN2CCN(CCOC(c3ccccc3)c3ccccc3)CC2)cc1`, the outcome is reported as “inactive”. With `C[C@@H]1O[C@H](C[N+](C)(C)C)C[C@H]1O` the outcome was “inactive”. In the case of `S=C(NC1CCCCC1)N1CCC(c2cnc[nH]2)CC1`, the outcome is reported as “inactive”. `NC(CP(=O)(O)O)C(=O)O` (configuration not stated) was tested, and the outcome was “inactive”. With `Oc1ccc2c3c1O[C@H]1c4[nH]c5c(c4C[C@@]4(O)[C@@H](C2)N(CC2CC2)CC[C@]314)C[C@@]1(O)[C@H]2Cc3ccc(O)c4c3[C@@]1(CCN2CC1CC1)[C@H]5O4` the outcome was “inactive”. With `NCCc1c[nH]c2ccccc12` the outcome was “inactive”. `COc1cc(C(O)CN)ccc1O` (configuration not stated) was tested, and the outcome was “inactive”. With `C/C=C(/C)C(=O)O[C@H]1C(C)=C2[C@H]([C@@H]1OC(=O)CCCCCCC)[C@@](C)(OC(C)=O)C[C@H](OC(=O)CCC)[C@@]1(O)[C@H]2OC(=O)[C@@]1(C)O` the outcome was “inactive”. `NC1CC1c1ccccc1` (configuration not stated) was tested, and the outcome was “inactive”. For `CCCN1CCC[C@H](c2cccc(O)c2)C1`, the outcome was “inactive”. With `NC(N)=NOCCC(N)C(=O)O` (configuration not stated) the outcome was “inactive”. With `COc1ccc2c(c[n+](C)c3c4cc5c(cc4ccc23)OCO5)c1OC` the outcome was “inactive”.

The compounds below were run against T1, Hexokinase-4 (Homo sapiens) + Glucokinase regulatory protein (Homo sapiens) (assay: qHTS assay for inhibitors of recombinant human GCK-GKRP interaction: HTRF assay (AID 743207)). Details: recombinant GCK-GKRP HTRF binding, 60 min; series mostly up to 57.5 µM.
Outline: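 HTRF read-out (ex 320 nm; 615/665 nm emission) after 60 min RT equilibration of 5 nM GST-GCK, 5 nM FLAG-GKRP, 2 uM S6P, compound and anti-FLAG/anti-GST detection antibodies; signal normalized between DMSO wells with and without GCK.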
In the case of `NC(=O)CN1CC(O)CC1=O` (configuration not stated), the outcome is reported as “inactive”. For `C#CCOC(=O)C1=CCCN(C)C1`, the outcome was “inactive”. `C[C@]12N[C@H](Cc3ccccc31)c1ccccc12` was tested, and the outcome was “inactive”. `CC(=O)NCCc1c[nH]c2ccccc12` was tested, and the outcome was “inactive”. `CCCCc1ccc(C(=O)O)nc1` was tested, and the outcome was “inactive”. With `O=C(N[C@H]1CN2CCC1CC2)c1ccc(Cl)cc1` the outcome was “inactive”. For `CC(C)NC(C)Cc1ccc(I)cc1` (configuration not stated), the outcome was “inactive”. With `CC[C@@H](C(N)=O)N1CCCC1=O` the outcome was “inactive”. For `CC[C@@]1(O)C(=O)OCc2c1cc1n(c2=O)Cc2cc3ccccc3nc2-1`, the outcome was “inactive”. In the case of `O=C(O)CC[N+](=O)[O-]`, the outcome is reported as “inactive”. With `CCCN(CCC)[C@@H]1CCc2ccc(O)cc2C1` the outcome was “inactive”. `C[C@@H](N)Cc1cnc[nH]1` was tested, and the outcome was “inactive”.
